Experimental findings from PubChem BioAssay (NCATS) are described below.

Structures are written as SMILES. Results filed as inconclusive are left out. The list shows a part of the results. Activity calls are given as the source filed them. Unless noted, calls follow the shape of the dose curve; as a rule, active = well fitted curve in the direction sought with a large enough effect; inconclusive = small, poorly fitted or top-dose-only effect, or another doubt; inactive = no such curve, though single readings can be large; an effect the other way counts as inactive or inconclusive.

For assay [1], the target named is DNA repair nuclease/redox regulator APEX1 (Homo sapiens) (UniProt P27695). The assay is described as follows: qHTS Validation Assay for Inhibitors of the Human Apurinic/apyrimidinic Endonuclease 1 (APE1) (AID 1705;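 also: TAMRA fluorescence gain over two minutes as APE1 cuts a quenched THF abasic duplex; series mostly up to about 57 µM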). In short, it runs like this: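 Substrate: 50 nM final fluorophore/quencher THF-abasic duplex. Enzyme preincubated with compounds 15 min, RT. Progress derived from fluorescence difference, third minus first kinetic read.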
Chain of DNA repair nuclease/redox regulator APEX1 (Homo sapiens) (P27695 whole entry, looked up): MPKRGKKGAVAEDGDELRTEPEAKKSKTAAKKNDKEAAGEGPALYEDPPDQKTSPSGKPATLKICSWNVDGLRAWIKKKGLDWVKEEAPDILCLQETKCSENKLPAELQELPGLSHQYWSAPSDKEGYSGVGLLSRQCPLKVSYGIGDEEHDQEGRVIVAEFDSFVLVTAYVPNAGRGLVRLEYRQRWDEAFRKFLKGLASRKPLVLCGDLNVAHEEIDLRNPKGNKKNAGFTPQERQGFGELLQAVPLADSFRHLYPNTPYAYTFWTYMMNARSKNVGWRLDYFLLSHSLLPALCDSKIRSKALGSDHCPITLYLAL
Background: Quantitative high-throughput screening tests each substance at several concentrations.

Assay [2] can be described thus: qHTS for differential inhibitors of proliferation of Plasmodium falciparum line 3D7 (AID 1876). Also: potency is read from the fitted curve at half-maximal effect.
Assay [3] in a line: qHTS for differential inhibitors of proliferation of Plasmodium falciparum line Dd2 (AID 1882). Also: nearly all actives have a fitted effect of over 65% in size. Also: potency is read from the fitted curve at half-maximal effect. The following applies: Potency: Plasmodium falciparum Dd2 proliferation inhibition. In short, it runs like this: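 Dd2-infected erythrocytes (0.3% parasitemia, 2.5% hematocrit final) incubated with compound 72 h at 37 C, 5% CO2; lysed with saponin/Triton buffer containing SYBR Green I, incubated overnight in the dark, then read by fluorescence (485/535 nm). Normalized to 0.29 uM artemisinin and DMSO.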

The nature of assay [4]: qHTS for differential inhibitors of proliferation of Plasmodium falciparum line W2 (AID 1883).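 Also: parasites grown with compound for 72 h before lysis and staining.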 Also: potency is read from the fitted curve at half-maximal effect. Conditions: Potency: Plasmodium falciparum W2 proliferation inhibition.
Assay [5] in a line: qHTS Assay for Modulators of Human Peripheral Myelin Protein 22 (PMP22) Expression/Activity (AID 1967; active = well fitted curve in the direction sought with a large enough effect in the signal ratio; the % refers to the signal ratio). In short, it runs like this: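 Engineered MSC80 cells, Pmp22-promoter green and EF-alpha red luciferase reporters; 24h compound treatment at 37 °C. Concentration-response fits on green, red and ratio signals, each overlap-corrected, with %Activity normalized to untreated wells.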

The target in assay [6] is Ferritin light chain (Equus caballus) (UniProt P02791). The assay is described as follows: qHTS Validation Assay for Identification of Novel General Anesthetics (AID 2323). Also: series mostly up to about 77 µM. In short, it runs like this:
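Normalized fluorescence response, scaled between free 1-AMA and 1-AMA/apoferritin complex, fitted to a four-parameter Hill equation for concentration-effect values. Binding mix: 10 uM horse-spleen apoferritin, 50% saturated 1-AMA in PBS; read 380/535 nm after 10 min.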

Assay [7] addresses ATP-dependent DNA helicase Q1 (Homo sapiens) (UniProt P46063). Put plainly: qHTS Validation Assay for Inhibitors of RecQ-Like Dna Helicase 1 (RECQ1) (AID 2353). In short, it runs like this: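 50 nM RECQ1T1 preincubated 15 min with compound in Tris pH 8.0 buffer with MgCl2, DTT, Tween-20 and 2.5 ug/ml poly(dI-dC); started with 200 nM TAMRA/BHQ-2 forked duplex and 2 mM ATP. Unwinding read as fluorescence (525/598 nm), two reads 2 h apart.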

The nature of assay [8]: Cytometric Cell-Based qHTS for Inhibitors of the mTORC1 Signaling Pathway in MEF (Tsc2-/-, p53-/-) Cells (AID 2660). Also: potency is read from the fitted curve at half-maximal effect. In short, it runs like this:
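Percent of cells positive for normalized phospho-S6 staining is reported, with the cutoff set from rapamycin (7.5 nM) versus DMSO wells. Tsc2-/-, p53-/- MEFs received compound for 24 hrs.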

Assay [9] is described as follows: High Content Imaging Cell-Based qHTS for Inhibitors of the mTORC1 Signaling Pathway in MEF (Tsc2-/-, p53-/-) Cells (AID 2666).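 Also: percent of cells scored positive for phospho-rpS6 Ser235/236 immunostaining by imaging.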 Also: potency is read from the fitted curve at half-maximal effect. In short, it runs like this:
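Cells were plated, dosed with compound after 24 hrs, and incubated another 24 hrs at 37 degree Celsius. Fixed cells were immunostained for phospho-rpS6 Ser235/236 and counterstained, and the normalized signal was scored as % active cells against rapamycin and DMSO controls.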

Assay [10] is described as follows: High Content Imaging Cell-Based qHTS for Inhibitors of the mTORC1 Signaling Pathway in MEF Cells (AID 2667). Also: potency is read from the fitted curve at half-maximal effect. In short, it runs like this: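 Immunofluorescence for rpS6 phosphorylation in MEFs of Tsc2-/-, p53-/- background rescued with WT Tsc2. Compound exposure lasted 24 hrs. Inhibition was scored against rapamycin-treated control wells.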
The nature of assay [11]: qHTS for differential inhibitors of proliferation of Plasmodium falciparum line 7G8 (AID 1815).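 Also: parasite growth measured after three days of incubation.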 Also: potency is read from the fitted curve at half-maximal effect.
Assay [12] in a line: qHTS for differential inhibitors of proliferation of Plasmodium falciparum line GB4 (AID 1816).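 Also: parasite growth measured after 72 h incubation.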 Also: potency is read from the fitted curve at half-maximal effect. Conditions: Potency: Plasmodium falciparum GB4 proliferation inhibition.
The nature of assay [13]: qHTS for differential inhibitors of proliferation of Plasmodium falciparum line D10 (AID 1877).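 Also: parasites grown with compound for 72 h before DNA staining.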 Also: potency is read from the fitted curve at half-maximal effect.
Assay [14] in a line: qHTS for differential inhibitors of proliferation of Plasmodium falciparum line HB3 (AID 1886).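 Also: parasites grown with compound for 72 h before SYBR Green readout.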 Also: potency is read from the fitted curve at half-maximal effect. The following applies: Potency: Plasmodium falciparum HB3 proliferation inhibition.
Assay [15] has as its target RecQ-like DNA helicase BLM (Homo sapiens) (UniProt P54132). The assay is described as follows: qHTS Validation Assay for Inhibitors of Bloom's syndrome helicase (BLM) (AID 2364). In short, it runs like this: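 Forked 20-bp duplex substrate (200 nM, TAMRA/BHQ-2) plus 2 mM ATP added after 15 min compound preincubation with 50 nM enzyme, pH 8.0, poly(dI-dC) 2.5 ug/ml. Strand separation followed by fluorescence (525/598 nm) over 2 h, normalized to enzyme-free and DMSO controls.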

Assay [16] is described as follows: Counterscreen for APE1 Inhibitors: Fluorescent Dye Displacement Validation Assay (AID 1707). In short, it runs like this:
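ThO 250 nM + dsDNA 50 nM (THF abasic site, 5'-TAMRA), Tris-HCl pH7.5/50mM NaCl/2 mM MgCl2/0.01% Tween-20; compounds pin-transferred; ex 480/em 540 nm endpoint. Neutral = no compound; no-DNA ThO wells = negative control.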
(Counterscreens check selectivity or assay interference.)

For assay [17], the target named is Endonuclease 4 (Escherichia coli (strain K12)) (UniProt P0A6C1). Put plainly: Counterscreen for APE1 Inhibitors: qHTS Validation Assay for Inhibitors of Endonuclease IV (AID 1708). In short, it runs like this:
(§1)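 qHTS concentration-response format; LOPAC1280 tested under APE1-screen conditions. 2 nM enzyme, 15 min compound preincubation at RT, then 50 nM TAMRA/BHQ-2 abasic substrate; kinetic fluorescence read, three reads at 60 s intervals.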

Assay [18] has the same target. The assay is described as follows: Counterscreen for APE1 Inhibitors: qHTS Assay for Inhibitors of Endonuclease IV (AID 2565). In short, it runs like this:
as §1

Chain of Ferritin light chain (Equus caballus) (P02791 2-175 limits assumed): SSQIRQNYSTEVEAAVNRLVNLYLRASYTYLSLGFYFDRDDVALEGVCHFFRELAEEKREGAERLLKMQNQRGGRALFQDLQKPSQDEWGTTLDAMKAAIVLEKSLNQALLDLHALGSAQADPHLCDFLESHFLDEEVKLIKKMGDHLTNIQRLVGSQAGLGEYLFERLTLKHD
Chain of RecQ-like DNA helicase BLM (Homo sapiens) (P54132 whole entry, looked up): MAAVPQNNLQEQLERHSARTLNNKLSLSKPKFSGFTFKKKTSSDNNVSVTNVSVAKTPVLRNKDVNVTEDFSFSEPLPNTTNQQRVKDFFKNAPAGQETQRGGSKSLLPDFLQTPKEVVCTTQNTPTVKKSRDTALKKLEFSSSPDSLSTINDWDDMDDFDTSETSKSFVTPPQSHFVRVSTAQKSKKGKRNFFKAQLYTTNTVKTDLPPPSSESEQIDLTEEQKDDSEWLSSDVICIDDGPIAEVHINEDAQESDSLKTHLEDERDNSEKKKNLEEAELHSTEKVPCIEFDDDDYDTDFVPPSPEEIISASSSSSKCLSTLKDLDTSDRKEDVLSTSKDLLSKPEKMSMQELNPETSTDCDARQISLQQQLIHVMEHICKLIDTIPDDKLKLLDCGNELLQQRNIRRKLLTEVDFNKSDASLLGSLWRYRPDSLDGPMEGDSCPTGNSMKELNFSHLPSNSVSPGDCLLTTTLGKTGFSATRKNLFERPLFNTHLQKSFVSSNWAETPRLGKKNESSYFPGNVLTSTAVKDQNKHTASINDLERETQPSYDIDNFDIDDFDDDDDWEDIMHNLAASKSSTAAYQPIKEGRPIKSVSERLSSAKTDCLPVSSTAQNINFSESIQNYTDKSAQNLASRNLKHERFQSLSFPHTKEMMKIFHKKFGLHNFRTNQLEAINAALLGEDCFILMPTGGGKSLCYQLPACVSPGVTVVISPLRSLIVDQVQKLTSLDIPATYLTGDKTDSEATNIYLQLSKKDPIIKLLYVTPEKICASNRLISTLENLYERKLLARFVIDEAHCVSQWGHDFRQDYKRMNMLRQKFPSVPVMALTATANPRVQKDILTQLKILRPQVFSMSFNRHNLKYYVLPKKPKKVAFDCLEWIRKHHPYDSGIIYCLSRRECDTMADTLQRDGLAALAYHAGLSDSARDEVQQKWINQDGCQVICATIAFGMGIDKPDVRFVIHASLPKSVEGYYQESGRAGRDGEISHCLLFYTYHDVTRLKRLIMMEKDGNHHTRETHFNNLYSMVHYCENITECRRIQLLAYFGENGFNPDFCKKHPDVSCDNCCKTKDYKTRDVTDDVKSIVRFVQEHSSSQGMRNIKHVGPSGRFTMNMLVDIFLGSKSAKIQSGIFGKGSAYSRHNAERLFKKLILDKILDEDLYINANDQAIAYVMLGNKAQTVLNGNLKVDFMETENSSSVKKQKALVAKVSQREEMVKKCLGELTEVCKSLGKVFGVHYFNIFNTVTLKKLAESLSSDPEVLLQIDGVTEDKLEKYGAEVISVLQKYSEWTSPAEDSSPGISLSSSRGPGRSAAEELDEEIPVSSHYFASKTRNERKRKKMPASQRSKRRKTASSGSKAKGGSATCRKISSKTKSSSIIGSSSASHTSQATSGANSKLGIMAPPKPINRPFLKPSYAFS
Chain of ATP-dependent DNA helicase Q1 (Homo sapiens) (P46063 whole entry, looked up): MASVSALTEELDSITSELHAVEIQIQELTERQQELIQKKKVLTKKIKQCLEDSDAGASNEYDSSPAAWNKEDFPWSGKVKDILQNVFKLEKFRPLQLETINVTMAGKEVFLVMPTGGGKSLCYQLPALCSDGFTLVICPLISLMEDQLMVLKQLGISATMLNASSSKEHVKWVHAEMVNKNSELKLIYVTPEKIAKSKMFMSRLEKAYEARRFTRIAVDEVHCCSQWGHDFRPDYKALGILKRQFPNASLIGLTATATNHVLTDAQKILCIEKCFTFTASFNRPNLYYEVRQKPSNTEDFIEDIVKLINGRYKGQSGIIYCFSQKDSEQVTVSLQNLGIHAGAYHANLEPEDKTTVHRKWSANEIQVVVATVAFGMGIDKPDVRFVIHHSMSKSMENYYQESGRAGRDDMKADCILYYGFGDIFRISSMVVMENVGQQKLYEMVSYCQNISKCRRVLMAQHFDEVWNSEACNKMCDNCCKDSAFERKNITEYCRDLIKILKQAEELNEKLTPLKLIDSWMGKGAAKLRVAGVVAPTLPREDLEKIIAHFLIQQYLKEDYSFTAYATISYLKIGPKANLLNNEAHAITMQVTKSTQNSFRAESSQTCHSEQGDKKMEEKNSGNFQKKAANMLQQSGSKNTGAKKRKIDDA

`CN1CCC(c2c[nH]c3ccc(O)cc23)CC1`: the Potency result in [1], in assay [3], in assay [7], in assay [8], in assay [9] and in [10] was “inactive” each time. In addition, the Potency in assay [2] is 10 µM (active); in assay [4], 8.91 µM (active). Also, the molecule was called inactive in assay [5] and in assay [6].

As for `COc1ccc(CNC(=O)/C=C/c2ccc3[nH]cc(CCN(C)C)c3c2)cc1`, the Potency entry in assay [1], in [7], in assay [15], in [8], in [9] and in assay [10] was “inactive” in each case. In addition, the Potency in assay [11] is 11.2 µM (active); in assay [12], 11.2 µM (active); in [2], 8.91 µM (active); in assay [13], 11.2 µM (active); in assay [4] it was 8.91 µM (active); in [14] it was 10 µM (active). Besides, the call in assay [6] was inactive.

Turning to `CNC(=O)OCC[N+](C)(C)C`, the Potency result in [16], in [17], in [11], in assay [12], in assay [2] and in [3] was “inactive” in each case. The Potency entry in assay [4], in assay [14], in [7] and in [15] was “inactive” each time. In addition, the molecule was classed as inactive in assay [6].

Take `C[N+]1(C)CCC(OC(=O)C(c2ccccc2)c2ccccc2)CC1`: the Potency result in assay [1], in assay [17] and in assay [7] was “inactive” throughout. The Potency was 8.91 µM (active) in [11]; 12.6 µM (active) in [12]; 3.16 µM (active) in [2]; 7.08 µM (active) in assay [13]; 3.98 µM (active) in assay [4]; 7.94 µM (active) in assay [14]. In addition, the molecule was classed as inactive in assay [6].

With `C[N+](C)(C)CC#CCOC(=O)Nc1cccc(Cl)c1`, the Potency result in [1], in assay [3], in assay [8], in assay [9] and in [10] was “inactive” throughout. The Potency in [2] was 12.6 µM (active); in assay [13] it was 11.2 µM (active); in assay [4], 12.6 µM (active). For the same molecule, the outcome in [5] and in assay [6] was inactive.

Take `COc1ccc2c(c1)[C@@]13CCCC[C@H]1[C@@H](C2)NCC3`: the Potency result in [1], in assay [17], in [7], in [15], in [8] and in assay [9] was “inactive” each time. In assay [10], the Potency entry was “inactive”. In addition, the Potency in assay [11] is 3.55 µM (active); in assay [12], 7.08 µM (active); in assay [4] it was 1.12 µM (active); in assay [14], 11.2 µM (active). In addition, the molecule was called inactive in assay [6].

Take `c1ccc2c(c1)[I+]c1ccccc1-2`: the Potency is 0.1 µM (active) in [11]; 0.0708 µM (active) in assay [12]; 0.0708 µM (active) in assay [2]; 0.141 µM (active) in assay [13]; 1 µM (active) in assay [3]; 0.1 µM (active) in assay [4]. Moreover, the Potency in assay [14] is 0.0562 µM (active); in [9], 3.29 µM (active); in assay [10] it was 0.0585 µM (active). The result in assay [6] and in assay [18] was inactive. The Potency entry in [15] is “inactive”.

Take `C[N+]1(C)C2CCC1CC(OC(=O)c1c[nH]c3ccccc13)C2` (stereo not drawn): the Potency entry in assay [16], in assay [17], in [8], in assay [9] and in assay [10] was “inactive” in each case. Also, the Potency in assay [11] is 11.2 µM (active); in [12] it was 12.6 µM (active); in assay [2] it was 14.1 µM (active); in assay [13], 12.6 µM (active); in assay [3], 12.6 µM (active); in [4] it was 7.94 µM (active). In addition, in [14], the Potency was 14.1 µM (active).

`O=C1CC[C@@]2(O)C3Cc4ccc(O)c5c4C2(CCN3CC2CC2)[C@H]1O5` (stereo partly drawn): the Potency entry in assay [1], in [17], in [11], in assay [12], in assay [3] and in assay [7] was “inactive” throughout. For the same molecule, the Potency result in assay [8], in [9] and in assay [10] was “inactive” each time. Further, the Potency in assay [4] was 10 µM (active). Besides, the result in [5] and in assay [6] was inactive.

Consider `COc1ccc2c(c1OC)C(=O)OC2C1c2cc3c(cc2CCN1C)OCO3` (stereo not drawn), for which the Potency entry in assay [1], in assay [17], in assay [11], in assay [2], in assay [13] and in assay [3] was “inactive” each time. The Potency entry in assay [14] and in assay [7] was “inactive” each time. In [6], the outcome was inactive.

As for `OCc1cnc[nH]1`, the Potency result in assay [1], in assay [17], in assay [3], in assay [7], in assay [15] and in [8] was “inactive” each time. Further, the Potency entry in [9] and in [10] was “inactive” in each case. Further, the results for the Potency in [12] and in assay [14] were 7.94 µM (active) and 10 µM (active), respectively. The molecule was classed as inactive in assay [6].

For `CCCCCCCCCCCCCC(=O)O[C@@H]1[C@@H](C)[C@@]2(O)[C@@H](C=C(CO)C[C@@]3(O)C(=O)C(C)=C[C@@H]23)C2C(C)(C)[C@@]21OC(C)=O` (stereo partly drawn), the Potency in [11] is 5.62 µM (active); in [12] it was 11.2 µM (active); in [2], 10 µM (active); in [13], 11.2 µM (active); in assay [4], 7.08 µM (active); in assay [14], 12.6 µM (active).

Take `COc1ccc2c(c1)/C(=C/c1cnc[nH]1)C(=O)N2`: the Potency entry in assay [1], in assay [7] and in [15] was “inactive” throughout. In addition, the Potency in [11] was 7.08 µM (active); in [12], 8.91 µM (active); in assay [2], 12.6 µM (active); in assay [13] it was 14.1 µM (active); in assay [3], 12.6 µM (active); in assay [4], 7.08 µM (active). Besides, the Potency is 12.6 µM (active) in assay [14] and 10.4 µM (active) in [8].

As for `O=S1(=O)N(CCN2CC=C(c3c[nH]c4cc(F)ccc34)CC2)c2cccc3c2N1CCC3`, the Potency result in assay [1], in assay [7], in assay [15], in [8], in assay [9] and in assay [10] was “inactive” in each case. Further, the Potency is 1.41 µM (active) in [11]; 1.41 µM (active) in assay [12]; 0.501 µM (active) in assay [2]; 1.26 µM (active) in assay [13]; 2 µM (active) in assay [3]; 1 µM (active) in assay [4]. Further, in assay [14], the Potency is 1.26 µM (active). For the same molecule, the molecule was classed as inactive in assay [6].
